Results on 40 compounds are retold here after PubChem BioAssay (NCI).

About 83,000 compounds went through this panel and 20% of them were active in at least one assay; those are over-represented in the sample as a whole.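 Testing used 96-well plates and a 48-hour single-concentration exposure. Example: -40 means 40% of the starting cells died.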 A number with no mark means an inactive call. Active and inactive are the calls of the source. How the source made its calls: active means growth percent below 10; inactive means the rest.

The test system of the test is HL-60(TB) leukemia. In words: NCI-60 one-dose screen, 48 h (100 = growth as untreated, 0 = no growth, -100 = all killed). Conditions: 10 µM unless noted.
For `O=[N+]([O-])c1cc(S(=O)(=O)OCC2CO2)ccc1Cl` (stereo not given), the growth is 80.2%.

In the case of `CCC(=O)NC1=C(Cl)C(=O)C(NC(=O)CC)=C(Cl)C1=O`, the growth is -51.1% (active).

`CCOc1ccc(-n2c(-c3cc(OC)c(OC)c(OC)c3)nnc2-c2ccc(OC)cc2N)cc1`: the growth was 28.5%.

On to `O=C(/C=C\c1ccc2ccccc2n1)c1cc(Cl)ccc1O`, for which the growth was 89.8%.

With `C[C@H]1[C@H]2C3=CC[C@@H]4[C@@]5(C)C/C(=C/c6ccco6)C(=O)C(C)(C)[C@@H]5CC[C@@]4(C)[C@]3(C)CC[C@@]2(C(=O)N2CCOCC2)CC[C@@H]1C`, the growth is 14.7%.

Consider `O=C(N(c1ccccc1)c1ccccc1)n1ccc2nc(Cl)nc(Cl)c21`, for which the growth was 49.5%.

On to `COc1ccc(-c2c3c(nn2-c2ccc(N)cc2)CCc2cnoc2-3)cc1OC`, for which the growth is 93.1%.

For `Cc1ccc(/C=N/NC(=O)CSc2nc3ccccc3c(=O)n2Cc2ccc(S(N)(=O)=O)cc2)cc1`, the growth is 97.8%.

Consider `CCCCCCCCCCCCCCn1cc(C2=C(c3coc4ccc(OC)cc34)C(=O)NC2=O)c2ccccc21`, for which the growth was 129%.

`Nc1ccc(Sc2ccc([N+](=O)[O-])c3nonc23)cc1`: the growth is 42.8%.

With `CC(C)(C)OC(=O)N1C/C(=C\c2ccoc2)C(=O)/C(=C/c2ccoc2)C1`, the growth was 87.6%.

On to `Cc1ccc2c3c(cccc13)-c1ccccc1C2=O`, for which the growth was 99%.

Turning to `Brc1ccc([I+]c2ccc(Br)cc2)cc1`, the growth is -25.6% (active).

In the case of `COc1ccc2nc3cc(Cl)ccc3c(NCCNc3c4ccc(Cl)cc4nc4ccc(OC)cc34)c2c1`, the growth was -75% (active).

`Clc1ccc(C2=NN[C@H](c3cn(-c4ccccc4)nc3-c3ccccc3)C2)cc1`: the growth is 100%.

For `NNC(=O)CNc1ccc2ccccc2c1`, the growth was 84.8%.

As for `CCO/C=N/C1=C(C#N)C(c2ccc(F)cc2)c2sc3c(F)cccc3c2O1` (stereo not given), the growth was 6.35% (active).

For `CC1Cc2c(N(C)C)ncnc2N(C)c2ccc(Cl)cc21` (stereo not given), the growth is -7.29% (active).

Consider `O=S(=O)(NCCNc1nccc(-c2c(-c3cccc(O)c3)nc3occn23)n1)c1ccccc1`, for which the growth was 55.3%.

Consider `c1nc(N2CCOCC2)c2[nH]ccc2n1`, for which the growth was 90.2%.

With `NC1=C(C/C(N)=N\O)C(c2ccccc2Cl)c2c(ccc3ccccc23)O1` (stereo not given), the growth was 84.9%.

On to `CCOC(=O)C(=CNc1ccccc1Cl)C(=O)OCC`, for which the growth was 86.4%.

On to `CC1=CC(=O)C(C(C)C)=CC1=Nc1cc(Br)c(O)c(Br)c1`, for which the growth was -9.85% (active).

In the case of `CN(C)c1ccc(/C=C/C(=O)c2ccc(Nc3nc(Nc4ccc(F)cc4)nc(Nc4ccc(Cl)cc4)n3)cc2)cc1`, the growth is -70.5% (active).

`O=C1CSC(=S)N1CCc1ccc(O)cc1`: the growth is 92%.

For `CCOc1ccc(-n2nc(C(=O)Nc3cc(OC)c(OC)c(OC)c3)nc2-c2cc(OC)c(OC)c(OC)c2)cc1`, the growth was 98.2%.

`N#Cc1c(N2CCOCC2)nc(=S)[nH]c1-c1ccco1`: the growth is 70.7%.

`COC(=O)c1[nH]nc(OC)c1C1(C(C#N)c2nc3ccccc3s2)CCCc2ccccc21` (stereo not given): the growth was 79.8%.

Take `N#Cc1c(N)nc(Nc2nc3ccccc3[nH]2)nc1-c1ccc(Cl)cc1`: the growth is 106%.

For the compound `C=C1C(=O)O[C@H]2[C@H]1CC/C(COC(=O)N[C@@H](Cc1c[nH]c3ccccc13)C(=O)OC)=C\CC[C@@]1(C)O[C@@H]21`, the growth was -52.6% (active).

Turning to `N#CC(=C1C=CC(=NO)C=C1)c1ccccc1`, the growth was 4.88% (active).

Turning to `C=C(NC(=O)C(=C)NC(=O)c1csc(C2=NC3c4csc(n4)C4NC(=O)c5csc(n5)C(C(C)(O)C(C)O)NC(=O)C5CSC(=N5)C(=CC)NC(=O)C(C(C)O)NC(=O)c5csc(n5)C3(CC2)NC(=O)C(C)NC(=O)C(=C)NC(=O)C(C)NC(=O)C(C(C)CC)NC2C=Cc3c(C(C)O)cc(nc3C2O)C(=O)OC4C)n1)C(N)=O` (stereo not given), the growth is 3.83% (active).

As for `COc1ccccc1CNCCN1C(=O)c2ccc3c4c(ccc(c24)C1=O)C(=O)N(CCNCc1ccccc1OC)C3=O`, the growth was -71.8% (active).

Consider `COc1cc(-c2c(C#N)c(N)n3c(nc4ccccc43)c2C#N)cc(Br)c1OC`, for which the growth was 62.9%.

In the case of `O=C1/C=C/[C@@H](O)[C@@H]2C[C@@H](O)C[C@H]2/C=C/CCC[C@H](CCO)O1`, the growth was 3.3% (active).

In the case of `O=C(CSc1ncccc1C(=O)O)Nc1ccc(Oc2ccccc2)cc1`, the growth is 87.5%.

With `Cc1c(O)nc(N)[nH]c1=O`, the growth is 137%.

As to `CCOC(=O)[C@H](CSSc1ncnc2cc[nH]c12)NC(=O)[C@@H](C)c1ccc2cc(OC)ccc2c1`, the growth is 7.65% (active).

With `COc1cc(/C(=C2/O[C@@H]([C@H]3COC(C)(C)O3)[C@H]3OC(C)(C)O[C@@H]23)c2ccc3c(c2)OCO3)cc(OC)c1OC`, the growth was 86.1%.

`O=C(Nc1cc(C(F)(F)F)cc(C(F)(F)F)c1)Nc1ccc(OCc2nnc(-c3ccc(Cl)cc3)o2)c(F)c1`: the growth is 5.4% (active).
